# High-throughput results from PubChem.
# Most compounds without a hit are left out; they make up all but 3.7% or so of the library.
# PTHR1 agonist = activates the human parathyroid hormone receptor PTHR1; 410,000 tested, 0.075% active; HEK293 GP2 PTHR1 cells, GloSensor cAMP luminescence, 1 h; Q03431; Potency, µM (highest dose often 115 µM), inactives show top-dose activation, usual class: activators; also: potency is read from the fitted curve at half-maximal effect; nearly all actives have a fitted effect of over 55% in size
#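 HEK-293-derived GP2 cells expressing PTHR1 and a GloSensor cAMP reporter, 3,000/well, plated overnight, given luciferin plus IBMX (each 0.5 mM as added) for 1 h at 37 °C, then compound for 1 h at 37 °C. Luminescence was read after 15 min at room temperature.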
# DRD3 agonist = activates the human D3 dopamine receptor; P35462; D3R DiscoveRx beta-arrestin cells, luminescence, 90 min; max activation, %; 410,000 tested, 0.58% active; AID 652048; in the data active = max activation above about 30%; also: 0% is about no effect
# Target sequence (P35462 whole entry, looked up): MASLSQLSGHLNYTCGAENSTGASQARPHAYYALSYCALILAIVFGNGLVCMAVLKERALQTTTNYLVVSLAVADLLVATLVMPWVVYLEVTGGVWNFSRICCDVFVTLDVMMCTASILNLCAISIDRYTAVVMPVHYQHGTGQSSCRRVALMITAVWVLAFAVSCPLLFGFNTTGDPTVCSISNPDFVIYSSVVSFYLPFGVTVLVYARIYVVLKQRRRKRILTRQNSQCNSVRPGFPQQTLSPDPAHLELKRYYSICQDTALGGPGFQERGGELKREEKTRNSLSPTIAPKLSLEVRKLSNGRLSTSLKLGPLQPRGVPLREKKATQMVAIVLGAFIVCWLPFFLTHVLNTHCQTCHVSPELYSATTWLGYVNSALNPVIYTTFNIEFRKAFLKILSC
#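 Cells at 1500/well, incubated overnight, then treated with pinned compounds (dopamine as control) for 90 min at 37 degrees C. DiscoveRx reagent added for 30 - 60 minutes at room temperature; luminescence read.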
# B2AR arrestin = beta2AR (human) beta-arrestin recruitment activity | Potency, µM (highest dose often 46.1 µM), inactives show at the highest dose activation, most hits filed as activators | 330,000 tested, 0.02% active | beta-arrestin recruitment to beta2AR, cell-based reporter;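 also: potency is read from the fitted curve at half-maximal effect; 0% = DMSO controls and full agonism = EC100 isoproterenol or metaproterenol; nearly all actives have a fitted effect of over 65% in size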
# BRCA1 expr up = activators of BRCA1 expression. MCF7-BRCA1-FFLuc reporter, luminescence, 48 h; response scale: scaled: vehicle 0%, 10 µM genistein 100%. Potency, µM (series often up to 46.1 µM), inactives show at the top dose activation, hits mostly activators. 380,000 tested, 1.1% active; also: potency is read from the fitted curve at half-maximal effect; nearly all actives have a fitted effect of over 80% in size
#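 MCF7-BRCA1-FFLuc cells, 2000/well in phenol-red-free MEM, attached 2 h then treated 48 h at 37 C. Luciferase luminescence read 15 min after reagent; normalized to genistein maximum activation (10microM) and DMSO, concentration-response fitted.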
# RGS4 inhibitor = inhibitors of human regulator of G protein signaling 4 | Potency, µM (titrated, usually from 114 µM), inactives show at the highest dose activity change, negative = inhibition, usual class: inhibitors | 390,000 tested, 0.039% active | P49798 | Transcreener GDP fluorescence polarization, RGS4-accelerated GTP hydrolysis | AID 504845; also: potency is read from the fitted curve at half-maximal effect; % is scaled to controls: 0 for no effect and ±100 for the full control effect; nearly all actives have a fitted effect of over 75% in size
# Target sequence (P49798 whole entry, looked up): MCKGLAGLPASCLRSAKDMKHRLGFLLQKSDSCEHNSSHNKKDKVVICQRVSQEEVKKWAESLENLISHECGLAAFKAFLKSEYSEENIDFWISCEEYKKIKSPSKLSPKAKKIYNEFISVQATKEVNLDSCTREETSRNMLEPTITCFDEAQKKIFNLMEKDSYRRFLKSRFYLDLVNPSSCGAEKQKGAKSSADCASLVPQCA
#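 MLSMR compounds (23 nl, pin-transferred) preincubated 10 min at room temperature with a 500nM (2x) first reagent, then RGS4 at 900nM (2x) plus Transcreener GDP mix added; fluorescence polarization (620/688 nm) read before and after 90 min at 30 °C.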
# D3 antag = blocks the human D3 dopamine receptor; P35462; D3R cells, DiscoveRx beta-arrestin luminescence, antagonist mode; stronger effect = lower value; max response, negative = inhibition, %; 360,000 tested, 2.5% active; in the data active = max response below about -50%; inconclusive = no clear call, values can overlap the other calls; also: % is scaled to controls: 0 for no effect and ±100 for the full control effect
#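 Cells plated overnight at 1500 cells/well, then exposed to library compounds with dopamine controls for 90 minutes at 37 degrees C. DiscoveRx reagent added for 30–60 minutes at room temperature; luminescence read, quantitative HTS format.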
# Active calls of the source: *; i = inactive; ? = inconclusive; / = not tested or not shown; [ ] = dose if it differs, or a comment. Unless noted, calls follow the shape of the dose curve; as a rule, active = well fitted curve in the direction sought with a large enough effect; inconclusive = small, poorly fitted or top-dose-only effect, or another doubt; inactive = no such curve, though single readings can be large; an effect the other way counts as inactive or inconclusive.
SMILES,PTHR1 agonist,DRD3 agonist,B2AR arrestin,BRCA1 expr up,RGS4 inhibitor,D3 antag
COc1ccc(CCNC(=O)CSc2nnnn2-c2cccc(C(C)=O)c2)cc1OC,i,9,/,/,-33%,/
CC(=O)c1ccc(NC(=O)CCSCCC(=O)Nc2ccc(C(C)=O)cc2)cc1,i,-1,-1%,-29%,-11%,4
CCCc1cc2c(=O)c(-c3ccccn3)c(C)oc2cc1O,i,-16,-2%,0%,-6%,-6
CCOc1ccc(Cl)cc1-c1cc(C(=O)Nc2ccc(Br)cc2)[nH]n1,i,-20,/,-24%,/,-3
S=c1[nH]nc(-c2ccccc2)n1Cc1ccccc1,-4%[57.5 µM],-13,4%,0%,-29%,?
COC(=O)C1(Cc2cc(-c3ccc(OC)cc3OC)no2)CCN(C(=O)OC(C)(C)C)CC1,-93%,77*,1%,0%,12%,-13
CSc1ccc(CN2CCCC(CO)(Cc3ccccc3)C2)cc1 (stereo unspecified),-8%,-4,0%,2%,-26%,-67*
CC(=O)NCCNC(=O)c1ccc2c(=O)n(CCc3ccccc3)c(=O)[nH]c2c1,-55%,-2,/,4.5µM*,37%,/
COc1ccccc1N1CCN(C(=O)CSc2nc3ccccc3nc2Cc2ccc(F)cc2)CC1,-26%,3,/,/,20%,/
O=C(O)c1ccc(N=Nc2c(O)[nH]c3ccc(Br)cc23)cc1,-33%,0,-1%,5.6µM*,-12%,28
COc1ccccc1-c1nn2c(-c3ccco3)nnc2s1,i,-2,0%,7.9µM*,-41%,31
Cc1c(C(=O)N2CCC2(C)C(=O)O)oc2ccccc12 (stereo unspecified),-3%,3,/,12%,/,2
O=C(NCC1CCN(C(=O)c2c(F)c(F)c(F)c(F)c2F)CC1)c1c(F)c(F)c(F)c(F)c1F,-21%,10,0%,-15%,8%,7
Nc1nc2ccccc2cc1C(=O)NCc1cccs1,-51%,2,/,/,/,15
Cc1cc(O)c(C(C)C)cc1C1(c2cc(C(C)C)c(O)cc2C)OC(=O)c2ccccc21,-19%,61*,?,-98%,-16%,108
COCc1cc(C)nc(N2CCN(Cc3ccccc3)CC2)c1C#N,-7%,-24,0%,-13%,-24%,-90*
O=[N+]([O-])c1ccc(S(=O)(=O)Nc2nnc(C3CCCCC3)s2)cc1,-16%,1,0%,-32%,7%,7
O=C(COc1ccc(S(=O)(=O)N2CCCCC2)cc1)NCc1cccnc1,i,36*,0%,0%,-16%,13
O=S(=O)(c1ccccc1)n1nc(-c2ccco2)nc1NCc1ccccc1,-25%,4,/,/,-7%,/
CC(C)(C)OC(=O)NCc1ccc(CNC(=O)c2nc[nH]c2C(=O)NCc2ccccc2)cc1,-40%,12,-1%,-34%,6%,21
O=C(NCCN1CCC(n2c(=O)[nH]c3ccccc32)CC1)c1cccc(F)c1,-14%,-19,/,15%,/,-105*
COc1ccc(C2CC(=O)c3cnc4c(-c5ccccc5)c(C)nn4c3C2)cc1OC (stereo unspecified),-4%,8,/,12%,5%,/
Fc1cccc(CSc2nc3ccncc3[nH]2)c1,i,-9,0%,?,25%,-18
O=C(CSc1nnc(-c2ccccc2)o1)N1CCCCC1,-19%,-2,0%,3.2µM*,-8%,4
Cc1cccc(N(C)C(CNS(=O)(=O)c2ccccc2)c2ccccc2)c1 (stereo unspecified),-30%,4,/,/,1%,/
SMILES,PTHR1 agonist,DRD3 agonist,B2AR arrestin,BRCA1 expr up,RGS4 inhibitor,D3 antag
CC(C)(C)C(C(=O)NCc1ccccc1)N1CCN(CCN2CCOCC2)CC1 (stereo unspecified),-3%,-18,/,/,/,-64*
CC(=O)Nc1cccc(OCC(=O)Nc2sccc2C(N)=O)c1,-18%,2,0%,4µM*,-6%,-6
CCOc1ccccc1N(C)C(=O)Cn1cnc2sc(C)c(S(=O)(=O)N3CCC(C)CC3)c2c1=O,i,-5,/,/,-10%,/
N#C/C(=C\c1ccc(O)c(O)c1)C(=O)NCCCc1ccccc1,-30%,-41,0%,-16%,?,-80*
COc1ccc(CN(C(=O)Nc2ccccc2)c2ccccn2)cc1OC,i,5,/,0%,25%,/
COc1cc(C2C(C(=O)c3ccc(C)o3)=C(O)C(=O)N2c2cc(C)on2)cc(Br)c1O (stereo unspecified),i,0,0%,-14%,-21%,-57*
CNc1ncc(C(=O)c2ccc(-c3ccccc3)cc2)s1,-16%,3,0%,2.8µM*,-1%,7
CCCc1cc(=O)oc2cc(C)cc(OCC(=O)NC3CCN(Cc4ccccc4)CC3)c12,-21%,-20,0%,24%,4%,-28
COc1ccccc1C(C)NCC(=O)Nc1ccccc1C(F)(F)F (stereo unspecified),i,-8,2%,-14%,-8%,-57*
COc1cc(N=Nc2ccccc2C(=O)O)ccc1O,i,-5,0%,-41%,-19%,-58*
COC(=O)c1ccc(NC(=O)c2nn(C)c3c2COc2ccccc2-3)cc1,?,3,/,/,40%,/
CN(CC(=O)Nc1ccc(OC(F)(F)F)cc1)S(=O)(=O)c1ccc2c(c1)CCC(=O)N2,-53%,-1,/,/,6%,/
O=C(Oc1c(Cl)cc(Cl)c2cccnc12)c1cccc([N+](=O)[O-])c1,-4%,-29,4%,-67%,-23%,-94*
CCOc1ccc(NC(=O)CC)cc1,/,/,0%,/,/,/
C=CCN(CC=C)C(=S)NC(=O)c1ccc(OC)cc1,i,7,?,-33%,-38%,-69*
CN1c2ccsc2C(O)=C(C(=S)Nc2ccc(F)c(Cl)c2)S1(=O)=O,-18%[57.5 µM],0,-1%,-32%,?,-93*
O=C(c1ccco1)N1CCN(C(=O)c2ccc(-c3ccccc3Cl)o2)CC1,-22%,1,0%,8.9µM*,8%,-25
Nc1ccc2nc(-c3ccc(-c4nc5ccc(N)cc5[nH]4)cc3)[nH]c2c1,i,0,0%,15%,?,36
O=C(CN1C(=O)COc2ccccc21)NCCCN1CCc2ccccc2C1,-15%,-21,0%,-1%,9%,-77*
